PubChem BioAssay AID463212 (Sanford-Burnham Center for Chemical Genomics, 2010)
Among all 330,000 compounds or so, about 4,400 (1.3%) were called active.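 How the source made its calls: active means growth inhibition of the mutant yeast at or above 50%; inactive means the rest.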 What follows is part of a selection rich in actives, with near analogues and random picks from the rest.

Assay: growth inhibition of tim23-1 ts yeast – luminescence, uHTS, primary screen (AID 463212);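 further: temperature-sensitive mutant grown at 25 °C; plate controls were DMSO-treated mutant yeast for no effect and medium wells lacking yeast for full effect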
Conditions: S. cerevisiae tim23-1 growth, BacTiter-Glo luminescence, 24 h; at 20 µM; active compounds read high

Row | Structure (SMILES) | inhibition
1 | COCCNC(=O)CN1C(=O)CSc2ncccc21 | 11.6% (inactive)
2 | CCc1ccccc1NC(=O)CN(c1ccc(OC)cc1OC)S(=O)(=O)c1ccccc1[N+](=O)[O-] | 50.4% (active)
3 | C/C(=N\NC(=S)NCc1ccccc1)C1CCCCC1 | 22.7% (inactive)
4 | COc1cccc(Oc2ccc(N)cc2)c1 | 8.39% (inactive)
5 | CCN(CC)C(=O)c1nc[nH]c1C(=O)N(C)Cc1ccccc1 | 8.93% (inactive)
6 | O=C(CNC(=O)c1ccc(Cl)cc1Cl)NCC(=O)Nc1ccccc1N1CCOCC1 | 3.5% (inactive)
7 | Cc1ccccc1C(=O)NC(=S)Nc1ccc(N2CCN(C(=O)c3ccccc3)CC2)cc1 | -0.446% (inactive)
8 | Oc1c(CN2CCCC2)cc(COCc2ccccc2)c2cccnc12 | 12.2% (inactive)
9 | Clc1ccc(-c2nnc(-c3ccccc3)nc2N2CCSCC2)cc1 | 45.4% (inactive)
10 | COc1ccc(N(CC(=O)NC2CCCCC2)S(=O)(=O)c2c(C)[nH]c(=O)[nH]c2=O)cc1 | 6.85% (inactive)
11 | CN1C(=O)/C(=C\c2cc(Br)cs2)c2ccccc21 | 24.9% (inactive)
12 | Cc1cc(C(=O)COc2ccccc2Cl)c(C)n1C1CC1 | 38.7% (inactive)
13 | CC1(C)C2CCC1(C)C(OC(=O)CCn1ccnc1)C2 (stereo unspecified) | 13.1% (inactive)
14 | O=S(=O)(NCCCc1ccccc1)c1ccc(Br)cc1 | 33.6% (inactive)
15 | O=C(Nc1nnc(SCc2c(Cl)cccc2Cl)s1)c1cccc([N+](=O)[O-])c1 | -8.16% (inactive)
16 | CCN(CC)C(=O)CSc1nc2ccccc2n1CC(=O)N1CCN(c2ccccc2OC)CC1 | 12.6% (inactive)
17 | Cc1cc(NC(=O)c2ccc(F)cc2)ccc1NC(=O)c1ccco1 | 13.5% (inactive)
18 | Cc1cc(C(=O)N/N=C\C(Br)=C\c2ccccc2)c(C)o1 | 55.9% (active)
19 | O=[N+]([O-])c1ccc(C=Nc2ccc(Cl)cc2Cl)s1 | 60.2% (active)
20 | COc1ccc2c(c1)cc1n2CCN=C1NN | 45.5% (inactive)
21 | O=C(COC(=O)Cc1ccc(Br)cc1)Nc1c(F)c(F)c(F)c(F)c1F | 5.57% (inactive)

Row | Structure (SMILES) | inhibition
22 | Cc1cc(C)nc(S/C=C/C(=O)c2ccccc2)n1 | 83.3% (active)
23 | Cc1cc2c(cc1C)N(C(=O)CN1C(=O)c3ccccc3C1=O)C(C)(C)c1ssc(=S)c1-2 | 30.3% (inactive)
24 | Cc1cc(C(=O)OC(C)C(=O)NC2CCCCC2C)c(C)o1 (stereo unspecified) | -5.23% (inactive)
25 | O=C1Nc2ccccc2/C1=C/c1ccnc2ccccc12 | 51.2% (active)
26 | COc1ccccc1CNC(=O)C1Cc2ccccc2C(=O)O1 (stereo unspecified) | 17.7% (inactive)
27 | O=C1N=C(N2CCCC2)S/C1=C\c1cccc(Br)c1 | 27.3% (inactive)
28 | CCCCCCCN=C(C)c1ccccc1O | 5.76% (inactive)
29 | NC(=S)c1ccc(C(N)=S)o1 | -0.65% (inactive)
30 | CCCCC1(C(=O)OCC)NC(c2ccc(O)cc2)C2C(=O)N(c3ccccc3)C(=O)C21 (stereo unspecified) | 1.2% (inactive)
31 | CCc1ccc2c(c1)C1(NN=C(c3ccccc3)S1)C(=O)N2 (stereo unspecified) | 52.6% (active)
32 | Cc1ccc(S(=O)(=O)N2CC(O)C[C@H]2C(=O)OCC(=O)Nc2ccc(N3CCOCC3)cc2)cc1C (stereo partly specified) | 4.11% (inactive)
33 | O=C1C(=O)N(CC2COc3ccccc3O2)c2ccccc21 (stereo unspecified) | 72.4% (active)
34 | Oc1c(Cl)cc(Cl)cc1/C=N/c1ncn[nH]1 | 31.4% (inactive)
35 | O=C(N[C@H]1C/C=C\C(c2cccc(F)c2)N(Cc2ccccc2)C(=O)C1)OCC1c2ccccc2-c2ccccc21 (stereo partly specified) | 59.7% (active)
36 | CCc1[nH]nc(C(=O)N2CCCC(CNS(=O)(=O)c3cccs3)C2)c1C (stereo unspecified) | 0.752% (inactive)
37 | COc1ccc(/C=C(\C#N)C(=O)OCC(=O)N(C)C2CCS(=O)(=O)C2)cc1 (stereo unspecified) | -18.1% (inactive)
38 | CCCc1c(C(=O)Nc2ccc(F)cc2)cnn1-c1ccccc1 | 55.9% (active)
39 | c1ccc(-c2nnc(N3CCOCC3)c3ccccc23)cc1 | -18.2% (inactive)
40 | O=C(COC(=O)/C(=C/c1cccs1)c1cccs1)NCc1ccccc1Cl | 24% (inactive)
41 | CCOC(=O)Cc1ncccc1C(=O)Nc1ccc(OC)cc1 | -4.31% (inactive)
42 | NC(=O)c1ccsc1NC(=O)c1ccco1 | 6.25% (inactive)

Row | Structure (SMILES) | inhibition
43 | CCCNc1ncnc2sc(C)c(C)c12 | 58.6% (active)
44 | CC(C)S(=O)(=O)c1csc(NC(=O)Nc2ccc(Cl)cc2)c1Cl | 22.2% (inactive)
45 | COc1cccc(-c2sc3ccc(OC)cc3c2-c2ccc(OCCN3CCCCC3)cc2)c1 | 58.8% (active)
46 | CC(Oc1ccc2c(-c3ccccc3)cc(=O)oc2c1)C(=O)NC(Cc1c[nH]c2ccccc12)C(=O)O (stereo unspecified) | 21% (inactive)
47 | O=C(O)Cn1c(Cc2ccccc2)nc2ccccc21 | -1.32% (inactive)
48 | Cc1cccc(CS(=O)(=O)c2ncc(Cl)c(C(=O)Nc3ccc(F)cc3)n2)c1 | 39.1% (inactive)
49 | O=C(Nc1ccc(N2CCOCC2)nc1)c1c(F)cccc1F | -3.3% (inactive)
50 | Cc1cc(NC(=O)CSCc2nc(-c3cccc(Cl)c3)oc2C)no1 | 1.1% (inactive)
51 | CCOc1ccc(NC(=O)CCC(=O)N/N=C/c2ccc([N+](=O)[O-])s2)cc1 | 79.1% (active)
52 | Cc1oc2c(c1C(=O)N1CCOCC1)C(=O)c1ccccc1C2=O | 69% (active)
53 | CN1CN(C)c2ccc([N+](=O)[O-])c3cccc1c23 | 9.47% (inactive)
54 | COc1ccc(N2C(=O)CC(Sc3n[nH]c(-c4ccc(C)cc4)n3)C2=O)cc1 (stereo unspecified) | 28.8% (inactive)
55 | CC(C)Cc1ccc(C(C)C(=N)N)cc1 (stereo unspecified) | 3.35% (inactive)
56 | O=C(CN(C(=O)c1csnn1)c1ccc(Br)cc1)NC1CCCC1 | 6.83% (inactive)
57 | Nc1nnnn1CC(=O)N/N=C/c1ccc(-c2cccc(Cl)c2)o1 | 1.59% (inactive)
58 | O=C(/C=C/c1c(F)cccc1Cl)Nc1nn[nH]n1 | 9.19% (inactive)
59 | O=C(NCc1ccc2c(c1)OCO2)c1sccc1Br | 11% (inactive)
60 | CCOC(=O)N1CCN(C(=O)c2cn(C)c3ccc(S(=O)(=O)N(CC)CC)cc3c2=O)CC1 | 2.29% (inactive)
61 | O=C1OC(c2ccc(Cl)cc2)=N/C1=C\c1cccnc1 | 40.9% (inactive)
